The full list was thinned out, with hits kept by preference.
FBPA Giardia inh: blocks Giardia fructose-bisphosphate aldolase activity | purified Giardia FBPA | 290,000 tested, 0.71% active | AID 2451 | A8B2U2 | Potency, µM (doses to about 59.6 µM), usual class: inhibitors; further: nearly all actives have a fitted effect of over 55% in size
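40 nM FBPA preincubated 10 min at RT with compound (up to 57.5 uM final), then substrate plus GAPDH/TPI/NAD/arsenate coupling and diaphorase/resazurin added. Fluorescence read after 20 min at RT, 525/598 nm.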
LmPK inh: LmPK (Leishmania mexicana) enzyme inhibition. Q27686. purified LmPK, Kinase-Glo ATP luminescence, 1 h. 290,000 tested, 0.37% active. Potency, µM (doses to about 57.5 µM), usual class: inhibitors. AID 1721
Target sequence (Q27686 whole entry, looked up): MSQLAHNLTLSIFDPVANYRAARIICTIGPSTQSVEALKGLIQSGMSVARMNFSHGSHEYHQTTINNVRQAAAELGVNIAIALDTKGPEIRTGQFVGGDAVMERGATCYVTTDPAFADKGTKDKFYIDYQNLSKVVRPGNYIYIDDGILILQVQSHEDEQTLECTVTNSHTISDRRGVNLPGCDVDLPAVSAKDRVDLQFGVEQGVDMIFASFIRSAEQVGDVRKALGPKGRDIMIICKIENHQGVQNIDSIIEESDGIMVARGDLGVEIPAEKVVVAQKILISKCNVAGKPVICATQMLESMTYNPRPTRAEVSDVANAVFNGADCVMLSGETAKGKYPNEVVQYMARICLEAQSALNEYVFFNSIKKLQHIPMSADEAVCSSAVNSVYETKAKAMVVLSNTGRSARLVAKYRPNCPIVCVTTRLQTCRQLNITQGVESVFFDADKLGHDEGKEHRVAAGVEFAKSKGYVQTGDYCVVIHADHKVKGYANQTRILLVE
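Purified LmPK (0.1 nM) with 0.5 mM PEP and 0.1 mM ADP in imidazole buffer pH 7.2 with MgCl2/KCl, 1 h at room temperature. ATP formed was read by luciferase luminescence and normalized to no-enzyme and uninhibited controls.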
Shiga inhibitor: inhibitors of Shiga toxin in Vero cells. inhibition, % at 38.7 µM. AID 2315. Vero cells, Shiga toxin protein synthesis inhibition reporter. 290,000 tested, 9.2% active; in the data active means inhibition mostly above about 28%, no sharp cut-off; inactive means mostly below about 43%
Cycloheximide cs: counter-screen for Shiga toxin inhibitors: cycloheximide protein synthesis inhibition; AID 2314; 300,000 tested, 12% active; cell reporter, cycloheximide protein synthesis inhibition counterscreen; max response, %; in the data active means max response mostly above about 13%, no sharp cut-off; inactive means mostly below about 14%; further: read at 38.3 µM for the half of the compounds with a filed dose
TbPYK inhibitor: T. brucei pyruvate kinase inhibition. Potency, µM (top dose mostly 76.8 µM), hits mostly inhibitors. 410,000 tested, 0.12% active. TbPYK enzyme, Kinase-Glo Plus ATP luminescence, 45 min. AID 624173. Q57TT1; further: nearly all actives have a fitted effect of over 50% in size
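Glycolytic pyruvate kinase of T. brucei was incubated with substrate, test compound and 130 uM ADP for 45 minutes at room temperature. Luminescent Kinase-Glo Plus signal was measured after 10 minutes.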
RE007 growth inh: less growth of the S. pombe RE007 Vpr strain; AID 651644; S. pombe RE007 Vpr strain, BacTiter-Glo ATP luminescence, 24 h; 360,000 tested, 0.21% active; Potency, µM (doses to about 92.2 µM), most hits filed as inhibitors; active means well fitted falling curve with a large enough effect; inconclusive means small, poorly fitted or top-dose-only effect; inactive means no such curve, though single readings can be large or run the other way; further: nearly all actives have a fitted effect of over 50% in size
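Fission yeast strain RE007, carrying one chromosomally integrated HIV-1 vpr copy, was seeded at OD 0.01 in PMG+AL medium with 23 nL pinned compound. After 24 h at 30 °C and 99% humidity, viability was read by BacTiter-Glo luminescence.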
Hits are given with their value; i = inactive; ? = inconclusive; nt = no result given; + = active, no number; [ ] = another dose, or the depositor's remark. Unless noted, the call rests on the fitted dose curve; in most records, active means well fitted curve in the direction sought with a large enough effect; inconclusive means small, poorly fitted or top-dose-only effect, or another doubt; inactive means no such curve, though single readings can be large; an effect the other way counts as inactive or inconclusive.

SMILES | FBPA Giardia inh | LmPK inh | Shiga inhibitor | Cycloheximide cs | TbPYK inhibitor | RE007 growth inh
COc1ccc(OC)c(S(=O)(=O)N2Cc3ccccc3CC2C(=O)Nc2nccs2)c1 (centres undefined) | i | i | 107 | 64 | i | i
C/C(=N\NC(=O)c1nn(C)c(C)c1Br)c1cccc(NC(=O)c2ccc(F)cc2)c1 | i | i | + | 72 | i | i
Fc1cnc(N/N=C/c2ccc(-c3ccc(Br)cc3)o2)nc1N1CCOCC1 | i | i | 58 | 34 | i | i
Cc1ccc(NC(=O)COC(=O)c2ccco2)cc1 | i | i | 54 | 37 | i | i
CC1CCC2(CC1)NC(=O)N(Cc1cc(=O)n3ccsc3n1)C2=O (centres undefined) | i | i | i | i | i | i
CS(=O)(=O)Nc1ccc(C2=NN(S(C)(=O)=O)C(c3ccc4nccnc4c3)C2)cc1 (centres undefined) | i | i | i | 15 | i | i
O=C(CNC(=O)c1ccccc1F)OCc1cc(=O)n2nc(C3CC3)sc2n1 | nt | nt | nt | nt | i | nt
COc1ccc(O)c(-c2cc(-c3cccs3)[nH]n2)c1 | i | i | 155 | 43 | i | ?
Cc1ccc(NC(=O)Cn2c(=O)n(CCCCCC(=O)NCc3ccc(F)cc3)c(=O)c3sccc32)cc1C | nt | nt | nt | nt | i | nt
Cc1ccc(C(=O)NC2CCCCC2)cc1S(=O)(=O)N1CCCC1 | i | i | 40 | 35 | i | i
CC(=O)Nc1cc(C(=O)OCC(=O)c2ccc(C)cc2)ccc1C | i | i | 127.6 | 85.8 | i | nt
O=C(O)COn1c(-c2ccccc2)nc2ccc([N+](=O)[O-])cc21 | i | i | 49 | 25 | i | i
Cc1ccc2c(Cn3ccnc3)cc(=O)oc2c1C | i | i | i | i | i | i
COc1ccccc1NC(=O)/C(C#N)=C/c1cccnc1 | i | i | i | i | i | i
N=C1CCC(=N)c2c1c(O)c1ccccc1c2O | 6.29µM | i | i | 12.8 | ? | ?
Cn1cc(C(=O)c2cccc(Cl)c2)cc1/C=N\O | i | i | i | 33 | i | i
Cc1cc(C(=O)N2CCN(c3ccccc3)CC2)c2c(C)nn(-c3cccc(F)c3)c2n1 | nt | nt | nt | nt | i | nt
CCOc1ccccc1NC(=O)NNC(=O)c1ccc2ccccc2c1 | nt | i | i | i | i | i
O=C(NCc1ccccc1Cl)c1ccc(NC(=O)N2CCSc3ncccc32)cc1 | nt | nt | nt | nt | i[15.4 µM] | nt
Clc1ccc2nc(CN3CCCCC3)cn2c1 | i | i | i | i | i | i
CC(=O)c1cccc(NC(=O)C2CCN(S(=O)(=O)c3ccc4c(c3)CCCN4C(C)=O)CC2)c1 | nt | nt | nt | nt | i | nt
CCN(CC)C(=O)CSc1nnc(-c2c[nH]c3ccccc23)o1 | i | i | nt | 40 | i | i
Cc1ccccc1Oc1ccc(NC(=O)C2CC=CCC2C(=O)O)cc1 (centres undefined) | i | i | i | i | i | nt
CCOC(=O)c1[nH]c2ccccc2c1NC(=O)Nc1ccc(OC)cc1 | i | i | i | 9.9 | i | i
CC1=NN(C(=O)c2ccoc2C)C(O)(C(F)(F)F)C1 (centres undefined) | i | i | 44 | 50 | i | i
SMILES | FBPA Giardia inh | LmPK inh | Shiga inhibitor | Cycloheximide cs | TbPYK inhibitor | RE007 growth inh
Nc1c2nc(-c3ccccc3Cl)[nH]c(=O)c2nc(=O)n1-c1ccccc1 | i | i | 58 | 22 | i | i
COCC(=O)N(C)c1nnc(-c2cnc(C)cn2)s1 | i | i | i | 24 | i | i
CCSc1nc2sc3c(c2c(=O)[nH]1)CCCC3 | i | i | i | i | i | i
COC(=O)C1CCN(C(=O)c2oc3c(Cl)cc(C)cc3c2C)CC1 | i | i | 76 | 47 | i | i
Cc1cc(/C=N/n2cnnc2)c(C)n1-c1ccc(OCc2ccccc2F)cc1 | i | i | i | 25.8 | i | i
CC1(C)CC(=O)C(C=Nc2ccc(Cl)cn2)=C(O)C1 | i | i | i | i | i | i
COc1ccc(C(=O)N/N=C(\C)CC(=O)Nc2ccc3c(c2)OCO3)cc1 | i | i | 55 | 37 | i | i
COc1cccc(NC(=O)c2ccccc2Oc2ccccc2)c1 | i | i | i | i | i | i
CN(C)c1ccc(/C=C/C(=O)c2cc(Cl)ccc2O)cc1 | i | i | i | i | i | i
C/C(=N\N1CCN(c2ccccc2)CC1)c1cccs1 | i | i | i | i | i | i
COc1ccc(-c2nnn(CC(=O)c3ccc4c(c3)OCCO4)n2)cc1OC | i | i | i | 16 | i | i
Cc1cc(-c2ccccc2)nc2cc(C(=O)Nc3ccc(Cl)c(Cl)c3)nn12 | nt | nt | nt | nt | i | nt
COc1ccc(C(=O)C=Cc2cccs2)c(O)c1 | nt | nt | nt | nt | i | i
CC1=NN(c2ccccc2)C(=O)/C1=C\c1cn(C)c2ccccc12 | i | i | i | i | i | i
CCCCC(c1nnnn1C1CCCC1)N1CCN(C2CCCC2)CC1 (centres undefined) | i | i | i | 32.0 | i | i
CC1CC(C)CN(c2ncnc3c2cnn3-c2ccc(Cl)cc2)C1 (centres undefined) | i | i | 105.3 | 59.3 | i | i
COc1ccccc1NC(=O)c1cc2ccccc2o1 | i | i | 64 | 39 | i | i
CCc1ccccc1NC(=O)Cn1c(=O)n(-c2ccc(C)cc2)c(=O)c2c1c1cc(C)ccc1n2C | nt | nt | nt | nt | i | nt
COc1ccccc1OCc1csc(N)n1 | i | i | i | i | i | i
COc1ccc(Nc2ccnc(Nc3ccc(OC)cc3)n2)cc1 | i | i | 72 | 37 | i | i
O=C(COCc1cc(-c2ccc(F)cc2)on1)Nc1cccc(Cl)c1Cl | nt | nt | nt | nt | i | nt
Cc1ccc2nc(NC(=O)CCCc3nc4ccccc4s3)sc2c1 | i | i | i | 42 | i | i
O=C1CCC/C1=C/Nc1ccc2c(c1)OCO2 | ? | i | 94.8 | 42.2 | nt | i[3.69 µM]
CC1Cc2cc(S(=O)(=O)CCC(=O)NCc3ccco3)ccc2N1C(=O)C1CC1 (centres undefined) | i | i | i | i | i | i
COCCNc1ncnc2ccc(-c3c(C)noc3C)cc12 | i | nt | nt | nt | nt | nt
SMILES | FBPA Giardia inh | LmPK inh | Shiga inhibitor | Cycloheximide cs | TbPYK inhibitor | RE007 growth inh
Cn1ncc2c(Nc3cc(Cl)cc(Cl)c3)ncnc21 | i | i | i | i | i | i
COc1ccc(NC(=O)Cn2c(=O)n(CCc3ccccc3)c(=O)c3c4c(sc32)CCCC4)cc1 | nt | nt | nt | nt | i | nt
CCCc1ccc(OCC(=O)Nc2sc3c(c2C(=O)OCC)CCC(C(C)(C)C)C3)cc1 (centres undefined) | nt | nt | nt | nt | i | nt
CN(C)C(=O)c1cc(C(=O)c2ccc(F)cc2F)c[nH]1 | i | i | 102.0 | 16.2 | i | i
CCOc1cc(/C=C2\CN(C)C/C(=C\c3ccc(O)c(OCC)c3)C2=O)ccc1O | ? | i | i | 27 | i | i
C=C1C(=O)OC(CCCCCCCC)C1C(=O)O (centres undefined) | ? | nt | i | i | nt | nt
OCc1nc2ccc(Cl)cc2[nH]1 | i | i | i | i | i | i
Cc1ccccc1Nc1nc(N)nc(CSc2nc3ccccc3c(=O)n2CCCO)n1 | i | i | i | i | ? | i
CC(C)Cc1nn2c(=O)cc(COC(=O)c3ccccc3NC(=O)c3ccccc3)nc2s1 | nt | nt | nt | nt | i | nt
COc1ccc(NC(=O)c2oc3ccccc3c2C)c(OC)c1 | i | i | 46 | 16 | i | i
O=C(O)c1cc(N/N=C/c2ccc(-c3ccc(F)cc3)o2)ccc1Cl | i | i | 152.1 | 45.6 | i | i
CCCn1nnc(NC(=O)c2ccc(Br)o2)n1 | i | i | i | i | i | i

Screens (PubChem)
